One assay has as its system Staphylococcus aureus. Particulars: Concentration 32 ug.mL-1;; ASSAY_TEST Inhibition of Bacterial Growth; detection method Absorption (OD600); MEDIA CAMHB; plate type 384well; NBS; CORNING #3640; time 18 hr.
The test system of the next assay is Escherichia coli. Particulars: Concentration 32 ug.mL-1;; ASSAY_TEST Inhibition of Bacterial Growth; detection method Absorption (OD600); MEDIA CAMHB; plate type 384well; NBS; CORNING #3640; time 18 hr.

Potency and affinity values are given separately.

In the case of `CCc1nnc2c(=O)n(CC(=O)Nc3ccc(Br)cc3F)c3ccccc3n12`, the Inhibition with Staphylococcus aureus is given as -3.08%; with Escherichia coli it was 3.54%.
On the same counts, the results for `CCc1cccc(NC(=O)Cn2nc3c(SC4CCCCC4)nccn3c2=O)c1` are -3.76% and -12.2%.
On the same counts, the results for `Cc1ccccc1Nc1cc(C)n2c(=O)n(CCOc3ccc(F)cc3)nc2n1` are 13.1% and -3.45%.
Regarding `CCOc1ccc(C(=O)CSc2nnc3c(=O)n(-c4ccc(C)c(C)c4)ccn23)cc1`, the Inhibition is given as 9.97% in the assay with Staphylococcus aureus and -11.39% in the assay on Escherichia coli.
Taken in the same sequence, the figures for `COc1ccc(-c2cc3c4nnc(SCC(=O)Nc5ccc(C)c(F)c5)n4ccn3n2)cc1` were 0.86% and -1.39%.
On the same counts, the results for `Cc1nnc2c(S(=O)(=O)N(Cc3cccc(Cl)c3)c3ccc(F)c(F)c3)cccn12` are 3.24% and -3.66%.
Taken in the same sequence, the figures for `O=C(Cn1nc2c(N3CCOCC3)nccn2c1=O)NCc1ccc(Cl)cc1` were 9.06% and 3.48%.
For the molecule `Cc1ccccc1Nc1cc(C)n2c(=O)n(CCc3ccccc3)nc2n1`, the Inhibition with Staphylococcus aureus is recorded as -11.65%; with Escherichia coli, -1.35%.
Turning to `Cc1ccc(NC(=O)Cn2nc3c(SC4CCCCC4)nccn3c2=O)c(Br)c1`, the results for the Inhibition in the assay on Staphylococcus aureus and in the assay on Escherichia coli were 0.51% and -5.93%, respectively.
For the molecule `Cc1cccc(N(C)C(=O)Cn2nc3cc(C)nc(Nc4ccc(C)c(F)c4)n3c2=O)c1`, the Inhibition in the assay on Staphylococcus aureus was -15.22%; with Escherichia coli, 0.9%.
On to `COc1ccc(NC(=O)Cn2nc3ccc(SC4CCCCC4)nn3c2=O)c(OC)c1`, for which the figures for the Inhibition in the assay on Staphylococcus aureus and in the assay on Escherichia coli were 7.02% and -7.62%, respectively.
Taken in the same sequence, the figures for `Cc1cc(Br)ccc1NC(=O)Cn1nc2c(Sc3cccc(F)c3)nccn2c1=O` were 10.13% and -1.3%.
On the same counts, the results for `CCc1ccccc1Sc1nccn2c(=O)n(CC(=O)NCc3ccc(OC)cc3)nc12` are -5.48% and -1.47%.
As to `CCc1cccc(NC(=O)Cn2nc3c(SCc4ccc(Cl)cc4)nccn3c2=O)c1`, the Inhibition in the assay on Staphylococcus aureus is -8.25%; in the assay on Escherichia coli it was -12.19%.
On the same counts, the results for `CCCCN(C)c1ccc2nnc(CCc3nc(-c4cccc(Br)c4)no3)n2n1` are 7.62% and -1.77%.
Take `CC(C)c1nnc2c(=O)n(CC(=O)Nc3cccc(Br)c3)c3ccccc3n12`: the values for the Inhibition in the assay with Staphylococcus aureus and in the assay with Escherichia coli were 13.16% and -0.75%, respectively.
With `Cc1nnc2c(S(=O)(=O)N(Cc3ccc(F)cc3)c3ccc(C(C)C)cc3)cccn12`, the Inhibition was -0.08% in the assay on Staphylococcus aureus and -8.42% in the assay with Escherichia coli.
On the same counts, the results for `COc1ccc(CN(c2cc(C)cc(C)c2)S(=O)(=O)c2cccn3cnnc23)cc1F` are -10.31% and -13.2%.
On the same counts, the results for `COC(=O)c1ccc(CN(c2cccc(F)c2)S(=O)(=O)c2ccc3nncn3c2)o1` are 9.42% and -3.46%.
Regarding `COc1ccccc1N1CCN(C(=O)Cn2nc3ccc(-c4ccc(Cl)cc4)nn3c2=O)CC1`, the Inhibition was found to be 8.63% with Staphylococcus aureus and 0.78% in the assay with Escherichia coli.
On the same counts, the results for `COc1ccccc1-n1ccn2c(SCC(=O)Nc3ccc4c(c3)OCCO4)nnc2c1=O` are 18.21% and -1.11%.
Turning to `CCc1nnc2c(S(=O)(=O)N(Cc3cccc(C)c3)c3ccc(C(C)C)cc3)cccn12`, the figures for the Inhibition in the assay with Staphylococcus aureus and in the assay with Escherichia coli were 20.56% and -0.18%, respectively.
Taken in the same sequence, the figures for `COc1cc(NC(=O)Cn2nc3c(N4CCCC(C)C4)nccn3c2=O)cc(OC)c1` (configuration not stated) were -12.69% and -14.56%.
On the same counts, the results for `CCOc1cccc(CNC(=O)CCc2nnc3ccc(-c4ccc(C)cc4)nn23)c1` are -1.51% and -5.83%.
Taken in the same sequence, the figures for `O=C(CSc1nnc2c(=O)n(-c3ccccc3)ccn12)Nc1ccc(Br)cc1` were 5.51% and -4.01%.
Consider `CCOc1ccccc1NC(=O)Cn1nc2c(Sc3ccccc3)nccn2c1=O`, for which the Inhibition with Staphylococcus aureus was -2.46%; in the assay on Escherichia coli it was -5.85%.
On the same counts, the results for `O=C1CCCN1c1ccc(Cn2nc3ccc(-c4ccccc4)nn3c2=O)cc1` are -3.3% and -6.97%.
Turning to `Cc1ccc(NC(=O)Cn2nc3c(Oc4cccc(C)c4C)nccn3c2=O)c(Br)c1`, the values for the Inhibition in the assay with Staphylococcus aureus and in the assay on Escherichia coli were 0.42% and -4.42%, respectively.
As for `CC1CC(C)CN(c2nccn3c(=O)n(CC(=O)Nc4cccc(C(F)(F)F)c4)nc23)C1` (configuration not stated), the figures for the Inhibition with Staphylococcus aureus and in the assay on Escherichia coli were 16.31% and 0.9%, respectively.
Taken in the same sequence, the figures for `C=Cc1ccc(CN(c2ccc(C(C)C)cc2)S(=O)(=O)c2cccn3c(C)nnc23)cc1` were -12.1% and 1.96%.
Turning to `COC(=O)c1ccc(NC(=O)CSc2nc3ccccc3n3c(C(C)C)nnc23)cc1`, the Inhibition with Staphylococcus aureus was 12.04%; with Escherichia coli it was -0.7%.
On the same counts, the results for `Cc1ccc(-c2cc3c4nnc(CCC(=O)N5CCC(Cc6ccccc6)CC5)n4ccn3n2)cc1C` are 10.73% and 2.4%.
Taken in the same sequence, the figures for `O=C(CSc1nnc2c(=O)n(-c3ccccc3)ccn12)N1CCN(c2ccc(F)cc2)CC1` were 7.73% and -1.4%.
Taken in the same sequence, the figures for `COC(=O)c1ccc(NC(=O)Cn2nc3c4cc(-c5ccc(OC)cc5)nn4ccn3c2=O)cc1` were 11.91% and 3.86%.
As to `CCN(CCCNC(=O)CCc1nnc2ccc(-c3ccccc3)nn12)c1ccccc1`, the Inhibition with Staphylococcus aureus is 5.66%; in the assay on Escherichia coli it was 4.87%.
For the molecule `COc1ccc(NC(=O)c2ccc3nn(CC(=O)Nc4ccccc4C(F)(F)F)c(=O)n3c2)cc1`, the Inhibition is listed as 9.89% in the assay on Staphylococcus aureus and -3.73% in the assay with Escherichia coli.

Values taken from ChEMBL document CHEMBL4513146, “CO-ADD screening of Karazin Kharkiv National University (Ukraine) compounds”.
